Tested on: VDR homodimer (NR concentration 270 nM)
Test: PBM binding z-score (relative to random genomic background probes); higher = stronger binding; sequences stand for … in GC…GCGATTGACAGCGTAGAATGAAGG
Outline: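 Ligand-free nuclear receptor dimers were applied to custom Agilent 4×180K protein-binding microarrays whose double-stranded probes carried direct-repeat seeds, single-nucleotide variants, half-site ablations and random human genomic background sequences in 34-nt variable regions. Incubation lasted 1 h. Binding z-scores were computed against the random background probes from regression-normalized fluorescence.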

Row | Sequence | PBM binding z-score
1 | ATATGTAGGTTATCGGGTCATTCAGTTTGCGCAT | 4.34
2 | TAGCCTAGGTCATGCGGGCTAGTATAGTGTCGGC | 0.2
3 | TTACCAAGGTGAAGTTCGTTGATCCCTCTGTAGA | 1.66
4 | TCAGACAGGTGAACGTAACTCAGGTACGCAGTCG | 0.361
5 | CCAGACAGGTGAGAAGGTAACTCATCCTCGATTA | -0.146
6 | TCTATTAGTTGATTAGGGCCACCGAAACAGCGGA | 0.435
7 | CCTTACGGGTCAAAGTTATAGCACGGGTGGTACG | 1.46
8 | CCTAGCAGGCCAATCTGGGTCACTCACGGCTTGA | 0.103
9 | CCGAGTAGGTTTTGGGGCATTCAGGCAACGGTGA | 0.218
10 | TAGCCTAGGTCATGGGGCCAGTATAGTACGCATC | 1.05
11 | CCGATTAGGTTATGGGGCATTCAGGCAACGGTGA | 0.143
12 | CGAACGAGCGCATGAGTTGATAGCAAATGCCGAT | -0.0717
13 | CGTCCAAGGTCATAGGAGGTCTGTGAAGACAGAT | 2.81
14 | CGTCCAAGGTCATAGGATGTCAGTGAAGACAGAT | 3.2
15 | ACTAGCAGGCCAAGGGTCACTCATGATTAGTCCG | 1.07
16 | CCTCTTAGTTGACCATAAGGGCAACCGAAGCTCG | 0.985
17 | ATATGTAGGTTACATCCGGGGCATTCAGGCTATG | 0.977
18 | CCTAGCAGGCCAATCTGGGCCACTCAAGGCTTGA | -1.12
19 | CGTCCTAGGTCAAGGTCAGTGAAAGAGACTCGAA | 1.93
20 | GGAACGAGGGCAAGTTGGTAGCAGAGTTTGATGG | 1.91

Row | Sequence | PBM binding z-score
21 | ACAGACAGGTGAGTGAAGGTTACTCAGCTGGACG | -0.214
22 | ACTTACGGGTCAACGAGGTGATAGCACGCGTATA | 1.81
23 | AGAACGAGGACACGCTGAGTTGATAGCAGAGTAG | 1.14
24 | AGAACGAGGGCAATGTGTTGATAGCACGGGTGGC | 0.944
25 | ACTTACGGGTCAACGAGGTTATATCACGCGTATA | 3.3
26 | GCTCGAAGGACAAGGTCAGAGCTTTGTCCGTAGA | 0.387
27 | CCTACTGGGCCATCCGGTCATTGATATCAACGTT | 0.0499
28 | TTTATTAGTTGATTAGGGCAACCGAAACAGCGGA | 0.951
29 | CCTTACGGGTCACGAGGGTATAGCACGACGAGCG | 1.29
30 | CTCGAAAGGTCGGTTGAGATGAGTATACGGATAA | 0.738
31 | GTTATTAGTTGAAAGGGCAACCGAATGATTCTCG | 1.55
32 | ATCTCTAGGTAAGACGCAGTTCAGTGAAGAACGC | 0.544
33 | TCACATAGGTAAACAGGTGAAAGTCCGTAAGTTA | 0.318
34 | ATGGAAAGGTCGACGAGGTGAGTATACACCGTTT | 0.927
35 | CTACCAAGGTGATCAAGGTCGTTGATTACTATTC | 2.33
36 | ATCGAAAGGTCGTGAGGTGAGAATACAGAAAGGC | 0.87
37 | CCTAGTTGGTCAAGGTTACACACGCTATAGGTAC | 1.42
38 | TCTAGTTGGTCACTGAGGTCACACACGACGGGTA | 4.16
39 | AGAACGGGGGCACGCTGAGTTGATAGCAGAGTAG | 3.45
